The values that follow come from paper PMC7862700, “An all-to-all approach to the identification of sequence-specific readers for epigenetic DNA modifications on cytosine”.

Assay in all cases: DAPPL (digital affinity profiling via proximity ligation, sequencing); 10 mM Tris-HCl pH 7.5, 50 mM NaCl, 1 mM DTT, 4% glycerol, room temperature, 30 min; GST-TFs on glutathione beads, 16-mer random dsDNA library, 0.1% formaldehyde crosslink after washing; high values mean tight binding
One assay deals with T1, FEV (Homo sapiens, UniProt Q99581 1-238).
T1 sequence: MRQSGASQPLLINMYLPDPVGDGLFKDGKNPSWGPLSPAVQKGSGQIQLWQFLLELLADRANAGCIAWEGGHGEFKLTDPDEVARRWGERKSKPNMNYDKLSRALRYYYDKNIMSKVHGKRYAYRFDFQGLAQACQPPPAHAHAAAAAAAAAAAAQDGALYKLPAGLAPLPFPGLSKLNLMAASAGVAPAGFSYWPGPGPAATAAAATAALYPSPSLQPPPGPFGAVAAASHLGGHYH
The conditions noted are these: protein: recombinant; tags: N-terminal GST; dsDNA, one strand shown. In short, it runs like this:
(§1)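 Each value of binding signal is a hexamer's read frequency for a factor divided by the same hexamer's frequency in the tag-only sample. Barcoded, bead-captured GST fusions of human transcription factors made in yeast were pooled with that sample and incubated with 200 nmole of a random double-stranded 16-mer DNA library in Tris/NaCl/DTT/glycerol buffer at room temperature for 30 min. Washing, 0.1% formaldehyde crosslinking, proximity ligation, PCR and Illumina NextSeq500 sequencing followed.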

The target in another assay is ETV5 (Homo sapiens, UniProt P41161 1-510). The settings on record: protein: recombinant; tags: N-terminal GST; dsDNA, one strand shown. Summed up: as §1
Chain of ETV5 (P41161 whole entry): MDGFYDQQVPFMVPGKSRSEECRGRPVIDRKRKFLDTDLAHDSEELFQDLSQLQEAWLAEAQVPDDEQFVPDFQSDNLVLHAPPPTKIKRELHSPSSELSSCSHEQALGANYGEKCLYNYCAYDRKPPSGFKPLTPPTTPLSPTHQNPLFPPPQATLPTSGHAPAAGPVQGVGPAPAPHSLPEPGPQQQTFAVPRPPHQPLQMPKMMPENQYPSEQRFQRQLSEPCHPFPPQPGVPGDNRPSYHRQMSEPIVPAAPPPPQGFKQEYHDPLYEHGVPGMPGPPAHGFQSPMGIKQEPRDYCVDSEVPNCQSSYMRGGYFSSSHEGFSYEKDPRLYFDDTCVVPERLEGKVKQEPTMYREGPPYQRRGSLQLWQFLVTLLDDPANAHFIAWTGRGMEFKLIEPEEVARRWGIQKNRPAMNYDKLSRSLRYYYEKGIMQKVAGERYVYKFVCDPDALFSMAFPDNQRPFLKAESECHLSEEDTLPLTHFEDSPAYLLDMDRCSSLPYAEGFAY
The target in another assay is HSF1 (Homo sapiens, UniProt Q00613 1-529). The conditions noted are these: protein: recombinant; tags: N-terminal GST; chain copies: 3; dsDNA, one strand shown. In short, it runs like this: as §1
Chain of HSF1 (Q00613 whole entry): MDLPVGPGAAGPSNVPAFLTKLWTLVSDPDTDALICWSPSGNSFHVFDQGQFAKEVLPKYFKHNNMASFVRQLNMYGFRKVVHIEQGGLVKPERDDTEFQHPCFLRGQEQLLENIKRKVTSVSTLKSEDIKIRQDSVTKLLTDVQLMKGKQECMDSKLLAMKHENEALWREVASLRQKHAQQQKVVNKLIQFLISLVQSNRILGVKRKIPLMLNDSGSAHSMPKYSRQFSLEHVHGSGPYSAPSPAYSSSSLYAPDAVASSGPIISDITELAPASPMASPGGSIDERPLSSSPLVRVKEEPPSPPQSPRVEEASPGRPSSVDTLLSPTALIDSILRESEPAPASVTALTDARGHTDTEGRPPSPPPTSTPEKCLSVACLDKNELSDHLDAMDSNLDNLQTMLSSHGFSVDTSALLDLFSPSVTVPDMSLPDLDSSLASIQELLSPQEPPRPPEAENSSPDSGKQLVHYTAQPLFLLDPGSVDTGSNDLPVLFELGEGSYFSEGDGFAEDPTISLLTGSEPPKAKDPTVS
The target in a further assay is T2, SPIC (Homo sapiens, UniProt Q8N5J4 1-248).
T2 sequence: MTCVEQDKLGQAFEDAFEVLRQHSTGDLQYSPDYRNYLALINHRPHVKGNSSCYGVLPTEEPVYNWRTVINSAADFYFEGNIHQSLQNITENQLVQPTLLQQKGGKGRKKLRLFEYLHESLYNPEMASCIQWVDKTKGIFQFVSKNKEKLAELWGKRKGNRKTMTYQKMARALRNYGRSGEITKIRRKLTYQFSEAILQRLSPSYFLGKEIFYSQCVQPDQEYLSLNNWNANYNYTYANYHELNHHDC
The conditions noted are these: protein: recombinant; tags: N-terminal GST; dsDNA, one strand shown. In short, it runs like this:
as §1

The next assay has as its target ELF4 (Homo sapiens, UniProt Q99607 1-663). The settings on record: protein: recombinant; tags: N-terminal GST; dsDNA, one strand shown. In short, it runs like this: as §1
The target in another assay is T3, ELK4 (Homo sapiens, UniProt P28324-2 1-405).
T3 sequence: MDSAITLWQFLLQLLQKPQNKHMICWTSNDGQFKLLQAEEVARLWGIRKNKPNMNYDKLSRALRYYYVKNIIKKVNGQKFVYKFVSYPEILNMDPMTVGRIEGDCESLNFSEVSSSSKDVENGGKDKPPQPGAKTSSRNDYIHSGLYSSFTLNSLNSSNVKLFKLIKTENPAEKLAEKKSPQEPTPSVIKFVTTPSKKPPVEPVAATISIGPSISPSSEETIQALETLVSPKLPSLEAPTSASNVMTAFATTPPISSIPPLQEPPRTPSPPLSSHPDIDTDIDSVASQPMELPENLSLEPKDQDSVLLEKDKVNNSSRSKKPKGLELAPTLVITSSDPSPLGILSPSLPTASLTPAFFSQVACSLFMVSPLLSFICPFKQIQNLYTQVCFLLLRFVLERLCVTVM
The settings on record: protein: recombinant; tags: N-terminal GST; dsDNA, one strand shown. Summed up:
as §1

For the next assay, the target named is T4, ETV2 (Homo sapiens, UniProt O00321 1-342).
T4 sequence: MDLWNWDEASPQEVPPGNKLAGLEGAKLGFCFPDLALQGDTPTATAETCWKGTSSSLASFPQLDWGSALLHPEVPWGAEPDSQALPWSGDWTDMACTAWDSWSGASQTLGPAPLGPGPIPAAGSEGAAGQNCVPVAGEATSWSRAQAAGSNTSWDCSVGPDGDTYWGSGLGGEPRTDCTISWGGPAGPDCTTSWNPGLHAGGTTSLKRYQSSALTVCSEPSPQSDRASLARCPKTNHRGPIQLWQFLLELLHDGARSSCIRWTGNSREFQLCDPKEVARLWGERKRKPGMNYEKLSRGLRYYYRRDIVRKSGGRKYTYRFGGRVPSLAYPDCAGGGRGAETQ
The settings on record: protein: recombinant; tags: N-terminal GST; dsDNA, one strand shown. In short, it runs like this:
as §1

The target of a further assay is T5, ELF3 (Homo sapiens, UniProt P78545 1-371).
T5 sequence: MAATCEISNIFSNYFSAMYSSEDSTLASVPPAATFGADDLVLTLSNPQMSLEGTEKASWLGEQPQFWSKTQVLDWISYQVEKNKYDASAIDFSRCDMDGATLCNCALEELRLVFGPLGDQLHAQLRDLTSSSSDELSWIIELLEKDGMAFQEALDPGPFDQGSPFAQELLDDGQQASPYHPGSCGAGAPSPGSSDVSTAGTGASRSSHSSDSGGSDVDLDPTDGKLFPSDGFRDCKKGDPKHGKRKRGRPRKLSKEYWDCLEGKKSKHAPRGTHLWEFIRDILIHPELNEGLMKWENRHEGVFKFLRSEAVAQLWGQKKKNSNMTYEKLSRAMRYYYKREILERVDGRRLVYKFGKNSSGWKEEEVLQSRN
The settings on record: protein: recombinant; tags: N-terminal GST; dsDNA, one strand shown. In short, it runs like this:
as §1

The target in the next assay is CRX (Homo sapiens, UniProt O43186 1-299). The conditions noted are these: protein: recombinant; tags: N-terminal GST; dsDNA, one strand shown. Summed up:
as §1

The next assay concerns the target ETV1 (Homo sapiens, UniProt P50549 1-477). The conditions noted are these: protein: recombinant; tags: N-terminal GST; dsDNA, one strand shown. Summed up: as §1
In another assay the target is T6, ERF (Homo sapiens, UniProt P50548 1-548).
T6 sequence: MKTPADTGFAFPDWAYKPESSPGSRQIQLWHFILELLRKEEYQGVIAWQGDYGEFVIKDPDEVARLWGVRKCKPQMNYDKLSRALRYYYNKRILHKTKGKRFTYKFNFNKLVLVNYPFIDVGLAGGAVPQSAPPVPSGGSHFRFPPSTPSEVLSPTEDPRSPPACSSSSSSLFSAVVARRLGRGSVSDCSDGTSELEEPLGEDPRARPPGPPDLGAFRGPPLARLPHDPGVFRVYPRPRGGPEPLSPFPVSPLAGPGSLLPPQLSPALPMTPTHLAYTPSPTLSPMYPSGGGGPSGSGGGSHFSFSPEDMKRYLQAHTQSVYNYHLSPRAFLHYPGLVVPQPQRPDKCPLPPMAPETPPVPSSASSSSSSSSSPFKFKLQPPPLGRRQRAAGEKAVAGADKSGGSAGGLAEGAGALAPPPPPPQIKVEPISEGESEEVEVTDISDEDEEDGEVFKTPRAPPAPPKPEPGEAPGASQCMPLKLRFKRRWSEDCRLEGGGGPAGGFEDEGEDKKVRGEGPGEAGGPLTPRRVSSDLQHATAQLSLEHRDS
The settings on record: protein: recombinant; tags: N-terminal GST; dsDNA, one strand shown. In short, it runs like this:
as §1

The target in another assay is T7, ETV3L (Homo sapiens, UniProt Q6ZN32 1-361).
T7 sequence: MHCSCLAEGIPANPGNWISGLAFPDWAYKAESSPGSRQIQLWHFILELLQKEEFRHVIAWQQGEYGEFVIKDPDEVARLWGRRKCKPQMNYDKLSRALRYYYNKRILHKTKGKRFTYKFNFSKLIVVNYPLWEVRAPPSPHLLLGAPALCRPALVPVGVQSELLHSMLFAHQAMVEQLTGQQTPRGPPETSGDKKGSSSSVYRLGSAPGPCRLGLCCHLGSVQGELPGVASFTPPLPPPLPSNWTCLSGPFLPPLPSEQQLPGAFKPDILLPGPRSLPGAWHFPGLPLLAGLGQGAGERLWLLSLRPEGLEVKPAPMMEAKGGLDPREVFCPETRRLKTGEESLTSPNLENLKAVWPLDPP
The settings on record: protein: recombinant; tags: N-terminal GST; dsDNA, one strand shown. Summed up:
as §1

In the next assay the target is T8, ETS2 (Homo sapiens, UniProt P15036 1-469).
T8 sequence: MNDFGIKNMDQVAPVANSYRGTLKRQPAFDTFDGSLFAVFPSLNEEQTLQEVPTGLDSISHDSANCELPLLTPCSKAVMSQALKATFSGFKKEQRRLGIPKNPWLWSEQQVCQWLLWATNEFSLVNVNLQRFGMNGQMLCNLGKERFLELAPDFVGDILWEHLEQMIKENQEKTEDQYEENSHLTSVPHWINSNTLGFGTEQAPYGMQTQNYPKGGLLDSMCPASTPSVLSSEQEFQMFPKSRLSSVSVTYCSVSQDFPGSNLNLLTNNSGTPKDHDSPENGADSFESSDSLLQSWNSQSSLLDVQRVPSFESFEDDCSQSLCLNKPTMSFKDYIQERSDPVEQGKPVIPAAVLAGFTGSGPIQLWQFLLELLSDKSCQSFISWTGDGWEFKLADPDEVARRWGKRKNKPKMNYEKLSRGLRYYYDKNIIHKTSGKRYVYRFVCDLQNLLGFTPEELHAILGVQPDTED
The conditions noted are these: protein: recombinant; tags: N-terminal GST; dsDNA, one strand shown. In short, it runs like this:
as §1

A further assay deals with T9, SPDEF (Homo sapiens, UniProt O95238 1-335).
T9 sequence: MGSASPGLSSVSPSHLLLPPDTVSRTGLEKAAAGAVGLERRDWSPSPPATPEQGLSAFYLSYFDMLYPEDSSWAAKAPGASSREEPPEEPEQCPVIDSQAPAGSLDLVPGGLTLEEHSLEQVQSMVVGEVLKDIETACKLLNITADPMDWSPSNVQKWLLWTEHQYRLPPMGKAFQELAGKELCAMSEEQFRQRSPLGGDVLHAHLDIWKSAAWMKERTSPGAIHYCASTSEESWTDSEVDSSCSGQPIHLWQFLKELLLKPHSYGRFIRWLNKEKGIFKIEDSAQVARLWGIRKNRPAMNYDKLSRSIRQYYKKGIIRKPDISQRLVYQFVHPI
The conditions noted are these: protein: recombinant; tags: N-terminal GST; dsDNA, one strand shown. In short, it runs like this:
as §1

The next assay has as its target T10, ETV7 (Homo sapiens, UniProt Q9Y603 1-341).
T10 sequence: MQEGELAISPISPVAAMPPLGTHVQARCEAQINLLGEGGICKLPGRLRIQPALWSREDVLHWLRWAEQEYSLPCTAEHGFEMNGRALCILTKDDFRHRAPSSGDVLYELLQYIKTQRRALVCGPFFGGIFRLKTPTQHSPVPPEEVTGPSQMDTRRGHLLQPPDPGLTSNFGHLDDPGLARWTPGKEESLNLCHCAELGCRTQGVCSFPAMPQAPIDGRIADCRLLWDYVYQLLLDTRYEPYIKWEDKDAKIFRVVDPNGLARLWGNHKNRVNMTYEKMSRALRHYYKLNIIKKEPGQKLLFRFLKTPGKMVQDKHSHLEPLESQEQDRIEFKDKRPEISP
The settings on record: protein: recombinant; tags: N-terminal GST; dsDNA, one strand shown. Summed up: as §1

A further assay concerns the target T11, ELF5 (Homo sapiens, UniProt Q9UKW6-2 1-255).
T11 sequence: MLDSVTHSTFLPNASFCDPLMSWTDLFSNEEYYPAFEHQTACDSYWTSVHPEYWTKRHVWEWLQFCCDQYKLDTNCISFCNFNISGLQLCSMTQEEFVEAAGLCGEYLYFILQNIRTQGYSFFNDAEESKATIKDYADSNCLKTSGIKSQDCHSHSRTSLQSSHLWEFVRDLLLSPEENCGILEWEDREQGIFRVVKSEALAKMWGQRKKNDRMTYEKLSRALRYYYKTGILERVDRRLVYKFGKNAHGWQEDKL
The conditions noted are these: protein: recombinant; tags: N-terminal GST; dsDNA, one strand shown. In short, it runs like this:
as §1

A further assay has as its target T12, ETV3 (Homo sapiens, UniProt P41162-2 1-143).
T12 sequence: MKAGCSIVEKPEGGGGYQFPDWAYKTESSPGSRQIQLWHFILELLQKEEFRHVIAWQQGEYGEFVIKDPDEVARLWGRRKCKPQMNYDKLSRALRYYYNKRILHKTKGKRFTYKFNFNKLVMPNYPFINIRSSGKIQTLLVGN
The conditions noted are these: protein: recombinant; tags: N-terminal GST; dsDNA, one strand shown. Summed up:
as §1

A further assay has as its target ETV6 (Homo sapiens, UniProt P41212 1-452). The settings on record: protein: recombinant; tags: N-terminal GST; dsDNA, one strand shown. Summed up:
as §1

Chain of CRX (O43186 whole entry): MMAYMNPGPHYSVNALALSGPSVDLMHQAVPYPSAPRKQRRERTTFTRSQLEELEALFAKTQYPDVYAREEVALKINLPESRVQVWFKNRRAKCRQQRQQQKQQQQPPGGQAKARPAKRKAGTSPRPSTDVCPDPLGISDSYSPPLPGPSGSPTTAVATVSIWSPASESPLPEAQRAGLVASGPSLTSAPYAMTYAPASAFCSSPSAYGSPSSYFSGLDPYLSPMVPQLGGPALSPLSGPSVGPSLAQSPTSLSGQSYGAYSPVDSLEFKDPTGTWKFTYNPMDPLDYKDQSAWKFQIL
Chain of ETV1 (P50549 whole entry): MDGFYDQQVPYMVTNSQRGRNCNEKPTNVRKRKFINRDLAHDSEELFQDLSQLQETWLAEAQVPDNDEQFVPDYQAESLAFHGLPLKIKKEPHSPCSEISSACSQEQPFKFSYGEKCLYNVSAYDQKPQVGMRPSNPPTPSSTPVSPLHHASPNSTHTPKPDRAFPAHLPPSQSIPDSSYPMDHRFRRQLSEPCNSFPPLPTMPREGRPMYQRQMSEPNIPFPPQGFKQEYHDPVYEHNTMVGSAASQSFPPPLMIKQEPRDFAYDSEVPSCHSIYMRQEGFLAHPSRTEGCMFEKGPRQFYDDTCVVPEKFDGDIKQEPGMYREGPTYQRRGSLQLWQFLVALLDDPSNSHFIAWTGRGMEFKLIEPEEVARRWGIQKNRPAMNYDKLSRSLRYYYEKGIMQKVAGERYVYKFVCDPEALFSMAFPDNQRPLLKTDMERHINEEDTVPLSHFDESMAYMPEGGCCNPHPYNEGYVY
Chain of ELF4 (Q99607 whole entry): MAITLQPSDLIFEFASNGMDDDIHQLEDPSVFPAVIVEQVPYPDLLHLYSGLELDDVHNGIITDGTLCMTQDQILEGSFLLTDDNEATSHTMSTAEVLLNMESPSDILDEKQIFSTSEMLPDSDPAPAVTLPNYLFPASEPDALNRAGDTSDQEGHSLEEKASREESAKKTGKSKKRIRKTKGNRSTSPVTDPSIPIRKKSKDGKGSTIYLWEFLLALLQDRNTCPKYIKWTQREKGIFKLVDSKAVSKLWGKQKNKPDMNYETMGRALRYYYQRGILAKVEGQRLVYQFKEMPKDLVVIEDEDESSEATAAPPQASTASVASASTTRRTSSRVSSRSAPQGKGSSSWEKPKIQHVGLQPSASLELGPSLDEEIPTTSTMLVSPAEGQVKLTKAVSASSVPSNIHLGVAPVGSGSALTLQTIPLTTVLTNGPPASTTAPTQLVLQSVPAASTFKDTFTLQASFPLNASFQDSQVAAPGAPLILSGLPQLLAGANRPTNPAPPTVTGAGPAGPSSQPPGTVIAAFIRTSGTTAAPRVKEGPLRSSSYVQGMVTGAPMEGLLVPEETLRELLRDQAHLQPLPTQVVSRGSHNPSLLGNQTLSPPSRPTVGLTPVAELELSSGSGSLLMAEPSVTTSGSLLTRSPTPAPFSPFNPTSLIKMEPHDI
Chain of ETV6 (P41212 whole entry): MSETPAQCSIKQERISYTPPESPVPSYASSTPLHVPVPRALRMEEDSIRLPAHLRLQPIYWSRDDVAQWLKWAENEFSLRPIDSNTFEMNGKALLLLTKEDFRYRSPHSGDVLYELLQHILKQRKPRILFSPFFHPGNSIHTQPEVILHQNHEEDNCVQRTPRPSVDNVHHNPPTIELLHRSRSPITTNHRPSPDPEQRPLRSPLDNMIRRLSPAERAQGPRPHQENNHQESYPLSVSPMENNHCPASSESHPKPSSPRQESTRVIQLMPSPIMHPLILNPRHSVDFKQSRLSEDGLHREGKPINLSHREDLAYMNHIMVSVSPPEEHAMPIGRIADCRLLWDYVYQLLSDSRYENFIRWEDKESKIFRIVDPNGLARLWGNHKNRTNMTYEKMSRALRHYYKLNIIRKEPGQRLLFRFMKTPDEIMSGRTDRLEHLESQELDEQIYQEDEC

CATATA: the binding signal in the assay with FEV is 1.08 fold enrichment (6-mer frequency, TF over GST control); with ETV5, 1.09 fold enrichment (6-mer frequency, TF over GST control); with HSF1, 1.03 fold enrichment (6-mer frequency, TF over GST control); in the assay with SPIC, 1.14 fold enrichment (6-mer frequency, TF over GST control); in the assay with ELF4, 1.11 fold enrichment (6-mer frequency, TF over GST control); with ELK4 it was 1.07 fold enrichment (6-mer frequency, TF over GST control). Besides, the binding signal is 1.17 fold enrichment (6-mer frequency, TF over GST control) with ETV2; 1.07 fold enrichment (6-mer frequency, TF over GST control) in the assay with ELF3; 1.09 fold enrichment (6-mer frequency, TF over GST control) with CRX; 1.06 fold enrichment (6-mer frequency, TF over GST control) in the assay with ETV1; 1.04 fold enrichment (6-mer frequency, TF over GST control) with ERF; 1.09 fold enrichment (6-mer frequency, TF over GST control) with ETV3L. Besides, the binding signal was 1.08 fold enrichment (6-mer frequency, TF over GST control) in the assay with ETS2; 1.02 fold enrichment (6-mer frequency, TF over GST control) with SPDEF; 1.1 fold enrichment (6-mer frequency, TF over GST control) with ETV7; 1.01 fold enrichment (6-mer frequency, TF over GST control) with ELF5; 1.09 fold enrichment (6-mer frequency, TF over GST control) in the assay with ETV3; 1.12 fold enrichment (6-mer frequency, TF over GST control) with ETV6.
